The record followed here is ChEMBL document CHEMBL4513141, “CO-ADD screening of NIH (USA) - Clinical Collection” (2021).

By Inhibition is commonly meant the change of the read-out against control, counted positive when it falls.

Results with a measured potency or affinity are listed apart.

The assay has as its system Klebsiella pneumoniae. The note with it: Concentration 20 uM; ASSAY_TEST Inhibition of Bacterial Growth; detection method Absorption (OD600); MEDIA CAMHB; plate type 384well; NBS; CORNING #3640; time 18 hr.
`NC(=O)C[S+]([O-])C(c1ccccc1)c1ccccc1` (centres undefined) [MODAFINIL]: the Inhibition worked out at 7.6%.
Turning to `CCCC(C)(COC(N)=O)COC(=O)NC(C)C` (centres undefined) [CARISOPRODOL], the Inhibition was determined as 4.45%.
To `C[C@]12CCC(=O)C[C@@H]1CC[C@@H]1[C@@H]2CC[C@@]2(C)[C@H]1CC[C@]2(C)O` [MESTANOLONE] belongs 3.85%; to `CN(C)CCc1c[nH]c2ccc(Cn3cncn3)cc12.O=C(O)c1ccccc1` [RIZATRIPTAN BENZOATE], 7.74%.
Turning to `CC(NC(C)(C)C)C(=O)c1cccc(Cl)c1.Cl` (centres undefined) [BUPROPION HYDROCHLORIDE], the Inhibition amounted to 2.52%.
To `CCOC(=O)C1=C(COCCN)NC(C)=C(C(=O)OC)C1c1ccccc1Cl` (centres undefined) [AMLODIPINE] belongs 0.34%.
In the case of `CC(C)NCC(O)COc1cccc2[nH]ccc12` (centres undefined) [PINDOLOL], the Inhibition turned out to be 17.1%.
As for `Cl.Oc1ccc2c3c1OC1C(O)CC[C@@]4(O)[C@@H](C2)N(CC2CCC2)CC[C@]314` (some centres undefined), the Inhibition was 8.11%.
As to `CC[C@@H]1/C=C/C=C/C[C@H](C)[C@@H](O)[C@](C)(O)C(=O)[C@H](C)[C@@H](O)[C@H](C)C(=O)[C@H](C)[C@@H](O)[C@H](C)/C=C/C(=O)O[C@H]2[C@@H](C)[C@@H](CC1)O[C@@]1(CC[C@@H](C)[C@@H](C[C@H](C)O)O1)[C@@H]2C`, the Inhibition came to 17.55%.
With `CN1[C@@H]2CC[C@H]1C[C@@H](OC(=O)c1c[nH]c3ccccc13)C2.Cl`, the Inhibition came to 15.9%.
As to `CCC1(c2ccc(N)cc2)CCC(=O)NC1=O` (centres undefined) [AMINOGLUTETHIMIDE], the Inhibition stood at 3.02%.
For `NCCc1ccccn1`, the Inhibition turned out to be 3.21%.
With `CC[N+](C)(C)c1cccc(O)c1.[Cl-]` [EDROPHONIUM CHLORIDE], the Inhibition worked out at 15.01%.
As to `COc1cc([C@@H]2c3cc4c(cc3[C@H](O)[C@H]3COC(=O)[C@H]23)OCO4)cc(OC)c1OC` [PODOFILOX], the Inhibition is reported as 15.68%.
In the case of `CC(COc1ccccc1)N(CCCl)Cc1ccccc1.Cl` (centres undefined) [PHENOXYBENZAMINE HYDROCHLORIDE], the Inhibition was determined as 17.18%.
Consider `COc1cc(-c2ccc(=O)[nH]n2)ccc1OC(F)F` [ZARDAVERINE], for which the Inhibition is 6.98%.
Consider `Cl.c1ccc2c(CC3=NCCN3)cccc2c1` [NAPHAZOLINE HYDROCHLORIDE], for which the Inhibition is 13.63%.
For the compound `Cl.O=C1CC2(CCCC2)CC(=O)N1CCCCN1CCN(c2ncccn2)CC1` [BUSPIRONE HYDROCHLORIDE], the Inhibition was found to be 10.99%.
Take `CC1CCC[C@H](O)CCCCCc2cc(O)cc(O)c2C(=O)O1` (some centres undefined): the Inhibition is reported as 3.64%.
On to `C#C[C@]1(OC(C)=O)CC[C@H]2[C@@H]3CCC4=CC(=O)CC[C@@H]4[C@H]3CC[C@@]21C` [NORETHINDRONE ACETATE], for which the Inhibition is reported as -0.71%.
For the compound `Cl.O[C@@H]1CCCC[C@H]1N1CCC(c2ccccc2)CC1`, the Inhibition is 4.06%.
For the compound `Cl.O=C1CC[C@@]2(O)[C@H]3Cc4ccc(O)c5c4[C@@]2(CCN3CC2CC2)[C@H]1O5` [NALTREXONE HYDROCHLORIDE], the Inhibition was found to be 13%.
Turning to `C[C@]12CC[C@H]3[C@@H](CCC4=CC(=O)CC[C@@]43C)[C@@H]1CC[C@@H]2O` [TESTOSTERONE], the Inhibition was found to be 3.5%.
For `C[N+]1(C)CCCC(OC(=O)C(O)(c2ccccc2)c2ccccc2)C1.[Br-]` (centres undefined) [MEPENZOLATE BROMIDE], the Inhibition is on record as 9.6%.
With `CN[C@@H]1C[C@@H](c2ccc(Cl)c(Cl)c2)c2ccccc21.Cl` [INDATRALINE HYDROCHLORIDE], the Inhibition is reported as -0.11%.
For the compound `CN(C)CCOc1ccc(/C(=C(/CCCl)c2ccccc2)c2ccccc2)cc1.O=C(O)CC(O)(CC(=O)O)C(=O)O` [TOREMIFENE CITRATE], the Inhibition is on record as 8.47%.
To `CC(C)CC(N(C)C)C1(c2ccc(Cl)cc2)CCC1` (centres undefined) [SIBUTRAMINE] belongs 10.19%; to `C[N+]1(C)CCN(c2ccccc2)CC1.[I-]` [DIMETHYLPHENYLPIPERAZINIUM IODIDE], 19.04%; to `CN(C)CCc1c[nH]c2ccc(C[C@H]3COC(=O)N3)cc12` [ZOLMITRIPTAN], 7.51%.
With `c1ccc2c(c1)Nc1ccccc1S2` [PHENOTHIAZINE], the Inhibition is listed as 1.87%.
Take `CC(O)(CS(=O)(=O)c1ccc(F)cc1)C(=O)Nc1ccc(C#N)c(C(F)(F)F)c1` (centres undefined) [BICALUTAMIDE]: the Inhibition was determined as 7.16%.
To `O=C(O[C@@H]1Cc2c(O)cc(O)cc2O[C@@H]1c1cc(O)c(O)c(O)c1)c1cc(O)c(O)c(O)c1` [EPIGALOCATECHIN GALLATE] belongs 17.83%; to `Br.Br.CN1CC[C@]2(c3cccc(O)c3)Cc3nc4ccccc4cc3C[C@H]2C1.O`, 12.17%.
Turning to `CC(=O)OC1C([N+]2(C)CCCCC2)C[C@H]2C3CC[C@H]4C[C@H](OC(C)=O)C([N+]5(C)CCCCC5)CC4(C)[C@H]3CCC12C.[Br-].[Br-]` (some centres undefined), the Inhibition turned out to be 10.46%.
